Records with an inconclusive call do not appear. Where a call stands in place of a potency, no number is given. Activity calls are given as the source filed them. Calls follow the shape of the dose curve; as a rule, active = well fitted inhibition curve with a large enough effect; inconclusive = small, poorly fitted or top-dose-only effect; inactive = no such curve, though single readings can be large or run the other way. Non-standard residues stand in square brackets, D forms with d. Residues, ends and D or L forms follow the SMILES beside them. *: point of attachment. Sta = CC(C)C[C@H](N)[C@@H](O)CC(=O)O; Isovaleryl = CC(C)CC(=O)*
Potency is read from the fitted curve at half-maximal effect.

The test can be described thus: BET inhibitor-based combinations targeting novel dependencies in MECOM-rearranged (r) AML: UCSD-AML1 cell line (AID 2202235). Also: nearly all actives have a fitted effect of over 40% in size. Particulars: UCSD-AML1 AML cells viability, CellTiter-Glo, 48 h; series mostly up to 46 µM. An excerpt:
Ecotropic viral insertion site 1 (EVI1) is located on chromosome 3q26.2 as part of the MECOM (MDS and EVI1 complex) locus. Under normal hematopoiesis, EVI1 is a regulator of hematopoietic stem cell maintenance and self-renewal and EVI1 levels decrease as the cells differentiate. In approximately 5-10% of de novo acute myeloid leukemia (AML) EVI1 is aberrantly expressed, including Chromosomal inv(3)(q21;q26.2) or t(3;3)(q21;q26.2) alterations (MECOM-r) that account for about 50% of AML with EVI1 overexpression 31. AMLs with high levels of EVI1 have a poor prognosis and an overall survival time averaging between 10-14 months. EVI1 overexpression confers resistance in leukemia cells, highlighting the need to develop new targeted therapies for EVI1 overexpressing AMLs. Here, we performed an unbiased chemical drug screening by evaluating the single agent activity of a collection of 2,480 oncology-focused, approved and investigational drugs (NCATS Mechanism Interrogation Plates, MIPE v5.0) against a panel of seven AML cell lines. These included four MECOM-r cell-lines (AML-191, AML-194, UCSD-AML1 and HNT-34) and three non-MECOM-r AMLs (MV4-11, OCI-AML3 and SET-2). Exploiting the mechanistic redundancy built in the library, we identified target-level sensitivities in MECOM-r AML cells and relative activity as compared to other AML subtypes.
A collection of 2480 mechanistically annotated dugs (MIPE v5.0) was used to screen four 3q26.2 rearranged AML cell lines and three non-3q26.2 rearranged AML cell lines. This library purposely exploits redundancy by including multiple inhibitors of key onco-targets, while simultaneously encompassing mechanistic diversity, targeting more than 800 distinct mechanisms of action. Briefly, cells were seeded in 5 uL of growth media using a Multidrop Combi dispenser into 1536 well white polystyrene tissue culture treated plates (Corning) at a density of 500cells/well. For each cell-line, for each of the 2480 drugs in MIPE v5.0 library, an 11-point dose curve was generated via a 1536 pin-tool. Plates were incubated for 48 hr at standard incubator conditions, covered by a stainless steel gasketed lid to prevent evaporation. Cell viability was determined by luminescence based, Cell Titer Glo assay (Promega). In detail, 3 uL of Cell Titer Glo were added to each well and plates were incubated at room temperature for 15 min with a stainless-steel lid in place. Luminescence readings were taken using a Viewlux (PerkinElmer) with a 2 s exposure time per plate. Compound dose-response curves were normalized to DMSO and empty well controls on each plate. Quantitative drug activity data from dose-response curves was determined utilizing area Under the Curve (AUC) and Z-transformed AUC (Z-AUC, a mean-centering transformation applied to each individual cell-line screened).
On the technique in general: Cellular ATP, detected with luciferase, serves as a proxy for viable cell number.
On to `C[C@@H]1CN(c2c(F)c(N)c3c(=O)c(C(=O)O)cn(C4CC4)c3c2F)C[C@H](C)N1`, for which the Potency entry was “inactive”.

Consider `O=C(O)CCNC(=O)c1ccc(N=Nc2ccc(O)c(C(=O)O)c2)cc1`, for which the Potency entry is “inactive”.

For the compound `CC1COC2(CCN(c3nc(=O)c4cc(C(F)(F)F)cc([N+](=O)[O-])c4s3)CC2)O1` (stereo not given), the Potency result is “inactive”.

Turning to `Cn1cc(-c2ccc3nnc(Sc4ccc5ncccc5c4)n3n2)cn1`, the Potency result was “inactive”.

On to `COC1CCC(C(=O)c2ccc3nc4c(cc3c2)CCCO4)CC1` (stereo not given), for which the Potency entry was “inactive”.

`Cc1nc(-c2cccnc2)sc1C(=O)Nc1ccccc1-c1cn2c(CN3CCOCC3)csc2n1`: the Potency entry was “inactive”.

Consider `NCC(=O)Nc1ccc(-n2nc(C(F)(F)F)cc2-c2ccc3c(ccc4ccccc43)c2)cc1`, for which the Potency entry was “inactive”.

`COc1cc2ncnc(Nc3cc(Br)c(O)c(Br)c3)c2cc1OC`: the Potency was 26.3 µM (active).

Consider `COc1cccc2nc(-c3cccs3)nc(NN3C(=O)C=C(C)C3=O)c12`, for which the Potency was 0.105 µM (active).

Consider `CC(C)CC(=O)N[C@H](C(=O)N[C@H](C(=O)N[C@@H](CC(C)C)[C@@H](O)CC(=O)N[C@@H](C)C(=O)N[C@@H](CC(C)C)[C@@H](O)CC(=O)O)C(C)C)C(C)C` (Isovaleryl-VV[Sta]A[Sta]-OH), for which the Potency result was “inactive”.

Take `COc1ccc2cc([C@H](C)C(=O)O)ccc2c1`: the Potency entry is “inactive”.

For `NC(=O)Nc1sc(-c2ccc(F)cc2)cc1C(N)=O`, the Potency was 1.86 µM (active).

Regarding `CCCCc1oc2ccc(NS(C)(=O)=O)cc2c1C(=O)c1ccc(OCCCN(CCCC)CCCC)cc1`, the Potency was 10.5 µM (active).

In the case of `Oc1ccc(Nc2nc(-c3ccc(Cl)cc3)cs2)cc1`, the Potency is 6.61 µM (active).

For the compound `C[C@H](NC(=O)[C@@H](O)c1cc(F)cc(F)c1)C(=O)N[C@@H]1C(=O)N(C)c2ccccc2-c2ccccc21`, the Potency entry is “inactive”.

With `COc1cc2c(NC3CCN(C(C)C)CC3)nc(C3CCCCC3)nc2cc1OCCCN1CCCC1`, the Potency was 11.8 µM (active).

`Cc1c(C(=O)NN2CCCCC2)nn(-c2ccc(Cl)cc2Cl)c1-c1ccc(Cl)cc1`: the Potency result is “inactive”.

As to `Cc1cnc(Nc2ccc(F)cc2Cl)nc1-c1c[nH]c(C(=O)N[C@H](CO)c2cccc(Cl)c2)c1`, the Potency was 20.9 µM (active).

Consider `C/C=C/C(=O)N(CC)c1ccccc1C`, for which the Potency entry is “inactive”.

`CC[C@@H]1C(=O)N(C)c2cnc(Nc3ccc(C(=O)NC4CCC(N5CCN(CC6CC6)CC5)CC4)cc3OC)nc2N1C(C)C` (stereo not given in full): the Potency is 0.166 µM (active).

In the case of `COc1cc(C[C@@H](CO)[C@H](CO)Cc2ccc(O)c(OC)c2)ccc1O`, the Potency entry is “inactive”.

Consider `CN(C)c1ccc(C2Nc3ccc4ccccc4c3C3=C2C(=O)CC(C)(C)C3)cc1Br` (stereo not given), for which the Potency entry was “inactive”.

Consider `Cc1cn2cc(C(=O)N(C)CCO)cc(N[C@@H]3CCOc4cccc(C)c43)c2n1`, for which the Potency entry was “inactive”.

Take `O=C(O)CCCCCC(=O)NN=C1CCCC1`: the Potency result is “inactive”.

Regarding `CC(C)c1nn(-c2c(Cl)cccc2Cl)c2nc(Cc3ccc(OCCO)cc3)[nH]c(=O)c12`, the Potency was 0.0417 µM (active).

With `CCOCC(O)COc1ccc(NC(=O)CC[S+](C)C)cc1` (stereo not given), the Potency result is “inactive”.

As to `Nc1ccc(C(=O)Nc2cccc(-c3nc(N4CCOCC4)c4oc5ncccc5c4n3)c2)cn1`, the Potency is 9.34 µM (active).

Consider `CCn1cc(C(=O)O)c(=O)c2cc(F)c(N3CCN(C)CC3)cc21`, for which the Potency entry is “inactive”.

As to `C#Cc1cccc(Nc2ncnc3cc(OCCOC)c(OCCO)cc23)c1`, the Potency was 13.2 µM (active).

With `c1ccc(-c2oc3ncnc(NC[C@@H]4CCCO4)c3c2-c2ccccc2)cc1`, the Potency entry was “inactive”.

Turning to `COc1cc([C@@H]2c3cc4c(cc3[C@H](O)[C@H]3COC(=O)[C@@H]23)OCO4)cc(OC)c1OC`, the Potency was 0.468 µM (active).

Take `Cc1cc(C2CCCCC2)n(O)c(=O)c1`: the Potency was 16.6 µM (active).

As for `CC(=O)NC(CS)C(=O)O` (stereo not given), the Potency entry was “inactive”.

Regarding `CNC(=O)c1c(F)cccc1Nc1nc(Nc2cc3c(cc2OC)CCN3C(=O)CN(C)C)nc2[nH]ccc12`, the Potency is 8.33 µM (active).

As to `O=C(O)c1nc(=O)[nH]c(=O)[nH]1`, the Potency entry was “inactive”.

Turning to `CC(=O)OCCN1C(=O)c2c(C)nc3ccc(S(=O)(=O)N4CCOCC4)cc3c2C1=O`, the Potency result was “inactive”.

Consider `COc1nc(C)cnc1NS(=O)(=O)c1cccnc1-c1ccc(-c2nnco2)cc1`, for which the Potency result was “inactive”.

In the case of `COc1cccc(-c2cc(=O)c3ccccc3o2)c1N`, the Potency entry is “inactive”.

As for `CN(C)c1ccc(C(=C2C=CC(=[N+](C)C)C=C2)c2ccc(N(C)C)cc2)cc1`, the Potency is 1.05 µM (active).

Regarding `COC(=O)c1ccc2c(C(=Nc3ccc(N(C)C(=O)CN4CCN(C)CC4)cc3)c3ccccc3)c(O)[nH]c2c1`, the Potency was 5.25 µM (active).

For the origin of these results see PubChem BioAssay (NCATS).
